Results from PubChem BioAssay.
Calls of active or inactive are those of the source. How the calls were made is not given here.

Test: Brca1-Bard1 BiLC signal decrease – luminescence, single concentration, counter-screen for Mdm2/MdmX interaction inhibitor project, confirmation (AID 504668)
Details: Brca1/Bard1 bimolecular luciferase complementation counterscreen, at 8 µM, stronger effect = higher value

SMILES	inhibition
ClC(Cl)(Cl)c1nc2ccccc2n2nncc12	31.8% (active)
O=C(Nc1nc(-c2ccccn2)cs1)c1ccc(Cl)s1	24.4% (active)
COc1cc(NC(=S)NC(=O)c2ccc(C(C)(C)C)cc2)ccc1NC(=O)c1cccs1	27.7% (active)
Cc1cccn2c(=O)c3cc(C(=O)NCCN4CCOCC4)c(=N)n(Cc4ccc(F)cc4)c3nc12	34.8% (active)
COc1ccc(/C(C)=N/NC(=O)c2cccc(S(=O)(=O)N3CCCC3)c2)c(O)c1	34.4% (active)
O=C(CCCN1C(=O)/C(=C\c2cccc(Br)c2)SC1=S)Nc1cccnc1	24.4% (active)
c1ccc(CCc2nn3c(-c4ccncc4)nnc3s2)cc1	33.7% (active)
C/C(=N\NC(=O)C1CCCN(S(=O)(=O)c2ccccc2)C1)c1ccccn1 (stereo not given)	35.2% (active)
CCOc1cc(/C=N/NC(=O)Cc2ccc(C(F)(F)F)cc2[N+](=O)[O-])c(Br)cc1OC	30.8% (active)
Cc1nc(SCc2nc3cc(Cl)c(F)cc3[nH]2)c2oc3ccccc3c2n1	31.6% (active)
CCOC(=O)C1=C(C)n2c(s/c(=C/c3cccc([N+](=O)[O-])c3)c2=O)=NC1c1ccc(O)c(OC)c1 (stereo not given)	26.4% (active)
O=C(/C=C\c1cn(-c2ccccc2)nc1-c1ccccc1)Nc1nccs1	28.9% (active)
O=S(=O)(CCSc1nc2ccccc2o1)c1nc2ccccc2s1	35.6% (active)
CC(=O)c1ccc(NC(=O)c2cc(CC(C)C)nc3ccccc23)cc1	33.6% (active)
O=C(Nc1nc(-c2ccccn2)cs1)c1cc(Cl)ccc1[N+](=O)[O-]	32.3% (active)
CN(C)CCN(C(=O)/C=C/c1cccs1)c1nc2c(F)cc(F)cc2s1	28.9% (active)
OC(c1cc(C(F)(F)F)nc2c(C(F)(F)F)cccc12)C1CCCCN1 (stereo not given)	35.8% (active)
Oc1ccccc1CNc1ccc(Br)cn1	28.8% (active)
C/C(=N\NC(=O)c1nnn(-c2nonc2N)c1CN1CCc2ccccc21)c1ccccc1O	31.1% (active)
O=C(Oc1ccnc2cc(Cl)ccc12)N1CCCCCC1	30% (active)

SMILES	inhibition
COC1(OC)C(/C=C/c2ccc(C)cc2)C(C#N)(C#N)C1(OC)OC (stereo not given)	35.3% (active)
CCOc1ccc2[nH]c3c(N4CCc5ccccc5C4)ncnc3c2c1	35.8% (active)
O=C(N/N=C/c1ccccc1O)c1cccc(C(F)(F)F)c1	35.8% (active)
C=CCc1cccc(/C=N/NC(=O)CNc2ccccc2OC)c1O	28.3% (active)
O=C(CCCN1C(=O)/C(=C/c2ccccc2)SC1=S)Nc1ccccc1O	29.9% (active)
CCOC(=O)N1C(=O)[C@@](c2ccc(Cl)cc2)(C(C)C)N1C(=O)OCC	33.2% (active)
Oc1c(CN2CCCC2)cc(COCc2ccccc2)c2cccnc12	32.2% (active)
CC[C@]1(c2ccccc2OC)ON(c2ccccc2C(F)(F)F)C1=O	34.6% (active)
O=C1C(=C2SCCCS2)CC/C1=C\c1ccc(F)cc1	25.5% (active)
COc1ccc(/C=C2/SC(=S)N(CCCC(=O)N3CCN(C)CC3)C2=O)cc1	31.7% (active)
O=C(N/N=C/c1cc(Br)ccc1O)c1cccc(N2CCCC2=O)c1	31.4% (active)
Cc1ccccc1OCC(O)Cn1c(=N)n(Cc2ccccc2)c2ccccc21 (stereo not given)	28.9% (active)
C/C(=N\NC(=O)c1cccc2ccccc12)c1ccccn1	29.9% (active)
CCOC(=O)c1cccc2c1-c1ccccc1/C2=N/O	30.6% (active)
COC(=O)c1ccc(Sc2nnnn2-c2ccccc2)c([N+](=O)[O-])c1	23% (active)
COc1ccc(Nc2ncnc3ccc(Br)cc23)cc1OC	30.5% (active)
CCC(C)n1c(=O)c(C(=O)Nc2ccccc2S(N)(=O)=O)c(O)c2ccccc21 (stereo not given)	30.8% (active)
CC(=O)Oc1c(C)cc(Cl)cc1C(=O)Nc1ccc([N+](=O)[O-])cc1Cl	27.7% (active)
COc1ccccc1-c1cc(C(F)(F)F)nc(S(=O)(=O)CCCC(=O)Nc2cc(C)on2)n1	32.8% (active)
COc1ccc(C(=O)C(CN2CCCC2)c2ccccc2)cc1 (stereo not given)	27.6% (active)
